High-throughput results: PubChem BioAssay, National Center for Advancing Translational Sciences (NCATS)
D3 ag: agonists of human D3 dopamine receptor | 410,000 compounds, 0.58% hits | AID 652048 | D3R DiscoveRx beta-arrestin cells, luminescence, 90 min | max activation, %; in the data active = max activation above about 30%; also: 0% is about no effect
Target sequence (P35462 whole entry, looked up): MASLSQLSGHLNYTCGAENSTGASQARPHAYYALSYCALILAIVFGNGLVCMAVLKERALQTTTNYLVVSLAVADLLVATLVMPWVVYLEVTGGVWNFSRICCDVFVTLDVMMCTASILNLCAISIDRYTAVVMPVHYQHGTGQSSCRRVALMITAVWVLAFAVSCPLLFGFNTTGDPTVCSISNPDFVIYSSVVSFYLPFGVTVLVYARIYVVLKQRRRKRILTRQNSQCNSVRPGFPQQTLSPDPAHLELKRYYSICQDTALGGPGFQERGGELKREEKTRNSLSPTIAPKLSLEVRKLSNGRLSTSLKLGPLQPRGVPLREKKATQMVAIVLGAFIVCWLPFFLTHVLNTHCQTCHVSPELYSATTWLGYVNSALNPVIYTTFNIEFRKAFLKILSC
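Agonist mode: compounds and dopamine controls were applied to plated cells for 90 min at 37 degrees C after an overnight attachment at 1500 cells/well. Luminescent read-out followed 30 - 60 minutes at room temperature with DiscoveRx detection reagent.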
Rango dissoc inh: inhibition of RanGTP-driven Rango-importin beta dissociation. O95149+P62826. Biochemical FRET Rango-importin beta, RanGTP-induced dissociation. Potency, µM (doses to about 46.1 µM), for the others: at the highest dose activity change, negative = inhibition. 340,000 compounds, 0.071% hits. AID 540253; also: potency is read from the fitted curve at half-maximal effect; % of control where 0% means no effect; nearly all actives have a fitted effect of over 45% in size
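Recombinant Rango FRET biosensor (EYFP–snurportin 1 IBB–cerulean CFP10) at 0.1 uM premixed with 0.25 uM importin beta in PBS, 1 mM DTT, 0.02% Tween-20, 0.1% BSA. Compound added 5 min; RanGTP-RCC1 (0.6 uM Ran, 2 mM GTP, 0.2 uM RCC1) then triggers release, read at 45 min.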
TSG101-PTAP inh: blocks PTAP/TSG101 interaction to inhibit HIV-1 budding. 340,000 tested, under 10 active. Q99816. Fluorescence polarization, FITC-PTAP peptide / Tsg101 binding. Potency, µM (top dose mostly 115 µM), for the others: top-dose activity change, negative = inhibition, hits mostly inhibitors. AID 493005; active = well fitted inhibition curve with a large enough effect in the main read-out, with a control signal flat, not every such curve was filed as active; inconclusive = small, poorly fitted or top-dose-only effect, or effect the other way, or a change in a side signal; inactive = no such curve, though single readings can be large or run the other way; also: potency is read from the fitted curve at half-maximal effect; % of control where 0% means no effect
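Compounds were pin-transferred onto Tsg101 binding domain (10 uM final) in HEPES pH 7.5 buffer, then FITC-PTAP peptide was added at 50 nM final. After 20 min at RT, polarization reported peptide displacement across a qHTS concentration series.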
MmCpn inh: blocks the Methanococcus maripaludis chaperonin Mm-Cpn | purified Mm-Cpn ATPase, ADP Transcreener TR-FRET | Potency, µM (series often up to 76.9 µM), inactives show top-dose activity, negative = inhibition, hits mostly inhibitors | 330,000 compounds, 0.031% hits | AID 504842; active = well fitted inhibition curve with a large enough effect; inconclusive = small, poorly fitted or top-dose-only effect; also: potency is read from the fitted curve at half-maximal effect; % is scaled to controls: 0 for no effect and ±100 for the full control effect; nearly all actives have a fitted effect of over 80% in size
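ATP (10 uM final) was added to archaeal chaperonin (25 nM final) after 10 min exposure to test compound at 37°C; after 30 min further incubation, ADP was detected by competitive TR-FRET.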
DRD3 antagonist: blocks the human D3 dopamine receptor. P35462. D3R cells, DiscoveRx beta-arrestin luminescence, antagonist mode; stronger effect = lower value. max response, negative = inhibition, %. 360,000 compounds, 2.5% hits. AID 652054; in the data active = max response below about -50%; inconclusive = no clear call, values can overlap the other calls; also: % is scaled to controls: 0 for no effect and ±100 for the full control effect
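Cells plated overnight at 1500 cells/well, then exposed to library compounds with dopamine controls for 90 minutes at 37 degrees C. DiscoveRx reagent added for 30–60 minutes at room temperature; luminescence read, quantitative HTS format.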
Rango complex inh: inhibitors of Rango-importin beta complex formation; Potency, µM (top dose mostly 92.2 µM), for the others: at the top dose inhibition of complex formation; Rango CFP/YFP FRET sensor + importin beta, 45 min; Q14974; 340,000 compounds, 0.031% hits; AID 540263;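 also: potency is read from the fitted curve at half-maximal effect; 0% = DMSO wells and 100% = buffer wells lacking importin beta; nearly all actives have a fitted effect of over 15% in size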
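FRET biosensor (snurportin 1 IBB flanked by EYFP and cerulean), 50 nM, with compound 5 min, then 0.125 microM importin beta in PBS, 1 mM DTT, 0.02% Tween-20, 0.1% BSA. CFP/YFP ratio read after 45 min at room temperature; pre-read flags interference.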
Numbers without * were called inactive; u = inconclusive; x = not tested or not shown. The list is not random: actives were taken first. Their share in the collection is about 2.9%. Unless noted, calls follow the shape of the full dose curve.

SMILES	D3 ag	Rango dissoc inh	TSG101-PTAP inh	MmCpn inh	DRD3 antagonist	Rango complex inh
COc1ccc(S(=O)(=O)NCC2CCCN(Cc3ccccc3Cl)C2)cc1 (stereo unspecified)	-15	0%	-7%	1%	-52*	0%
N#Cc1cccnc1N1CCN(C(=O)c2ccc3c(c2)S(=O)(=O)c2ccccc2C3=O)CC1	-6	0%	-3%	x	-1	-5%
Cc1c(C(=O)NC(C)c2ccccc2)sc2nc3n(c(=O)c12)CCCC3 (stereo unspecified)	2	x	x	x	x	x
COc1ccc(-n2nc(C(=O)NCCc3ccc(Cl)cc3)c3c4ccccc4n(C)c3c2=O)cc1	6	x	x	x	x	x
CC(C)c1ccc2c(c1)C1(NN=C(c3ccccc3)S1)C(=O)N2 (stereo unspecified)	-10	u	-7%	4%	10	u
O=C(O)CCCCCCCCc1cn(CC2CCCCC2)nn1	-2	-9%	1%	-2%	-10	0%
CCN1CCCC1CNC(=O)c1cc2c(OC)cccc2[nH]1 (stereo unspecified)	-5	-18%	-1%	-3%	-17	-6%
CCN(CC)CCOC(=O)c1ccc(Cl)cc1	-9	0%	-3%	0%	-83*	-4%
COc1c(C(=O)Nc2ccc(Cc3ccncc3)cc2)ccc2ccccc12	34*	-10%	-4%	-1%	11	3%
CN1CCN(C2=Cc3ccccc3Sc3cc(F)c(F)cc32)CC1	2	0%	-1%	1%	-62*	1%
CC(=O)Nc1ccc(NC(=O)C2Cc3c(-c4ccc(Cl)cc4)ccnc3O2)cc1 (stereo unspecified)	5	x	x	x	11	x
O=[N+]([O-])c1ccc(-c2nc(C(Cl)Cl)c3ccccc3n2)cc1	-13	40%	3%	0%	-59*	1%
COc1cccc(OCCCCn2c(-c3ccc(Cl)cc3)nc3ccccc3c2=O)c1	-11	x	x	x	x	x
COc1cccc(NC(=O)c2oc3ccccc3c2NC(C)=O)c1	-33	2%	-5%	1%	-55*	-2%
CCOC(=O)c1c(-c2ccccc2)csc1NC(=O)c1ccc(S(=O)(=O)N2CC(C)OC(C)C2)cc1 (stereo unspecified)	14	10%	-1%	0%	15	0%
CCc1cccc(-n2nnc(-c3nc(-c4cccs4)no3)c2N)c1	0	x	x	x	x	x
Fc1ccccc1N1CCN(C(c2cccs2)c2nnnn2CCc2ccccc2)CC1 (stereo unspecified)	4	1%	-4%	-3%	8	0%
COc1ccc(NC(=O)CSc2oc(-c3cccs3)nc2S(=O)(=O)c2ccccc2)c(OC)c1	59*	x	x	x	x	x
O=C(NCc1nnnn1-c1ccccc1)c1ccc2ccccc2c1	105*	x	x	x	-6	x
COc1ccc(C(=O)Nc2nc(CC(=O)NCCc3ccccc3OC)cs2)cc1	7	0%	-1%	-26%	48	1%
CCCCCCSc1cc(-c2nc3cnccn3c2NCCCC)ccc1OC	104*	u	x	-7%	185	u
CCN1CCC(N(Cc2ccc(F)cc2)C(=O)Nc2cccc(C(F)(F)F)c2)CC1	-19	x	x	x	x	x
CN1CCN(C(=S)c2cn(Cc3ccccc3)c3ccccc23)CC1	-26	-5%	0%	1%	u	1%
COc1ccc(-c2ccc(OC)cc2)cc1	2	18%	0%	2%	u	2%
COc1cc2sc(-c3ccccc3OC)c(-c3ccc(OCCN4CCOCC4)cc3)c2cc1OC	-12	2%	-2%	45µM*	37	-4%
SMILES	D3 ag	Rango dissoc inh	TSG101-PTAP inh	MmCpn inh	DRD3 antagonist	Rango complex inh
O=[N+]([O-])c1ccccc1OCCCNCc1ccccc1	-12	4%	1%	0%	-63*	3%
COc1ccc(OCC(=O)NNC(=S)NC(=O)C2CC2)cc1	31*	-8%	-1%	1%	7	0%
CC(C)(C)c1cc(NC(=O)c2ccc(OC3CCCC3)cc2)no1	35*	1%	-4%	0%	9	-1%
Cc1ccc(NC(=O)NCC2CCN(Cc3cccc(Cl)c3)CC2)c(Cl)c1	-15	-3%	-4%	-3%	-27	-1%
COc1ccccc1N1CCN(CCCn2c(=S)[nH]c3ccccc3c2=O)CC1	-19	-7%	3%	1%	-109*	-4%
COc1ccc(/C=N/c2sc3c(c2C#N)CCN(Cc2ccccc2)C3)c(O)c1	x	x	x	-1%	x	x
Cc1cc(C)c(C#N)c(N2CCN(CCOc3ccc(Cl)cc3)CC2)n1	-24	2%	-12%	2%	-78*	-8%
Cc1cc(C)c(/C=C/c2onc(C)c2S(=O)(=O)N2CCC(C(=O)NCCc3ccccc3)CC2)c(C)c1	8	x	x	x	x	x
COc1ccc(NC(=O)Cc2ccccc2)cn1	1	2%	-14%	1%	5	-2%
CN(CCC(=O)Nc1ccc(Cl)cc1)Cc1ccccc1	-23	-5%	-1%	-1%	-97*	-1%
CCCCC(=O)Nc1ccc2c(c1)nc(CN1CCN(C(=O)OCC)CC1)n2C	22	-9%	-2%	2%	6	0%
Cc1ccc(NC(=O)[C@H](NC(=O)[C@@H]2Cc3ccccc3CN2)c2ccccc2)cc1	-18	-2%	-7%	3%	-100*	0%
O=C(NCCc1ccc(Cl)cc1)C1CCCN(S(=O)(=O)N2CCCCCC2)C1 (stereo unspecified)	3	-2%	1%	1%	7	-4%
CCc1ccc(N2CCN(CCNC(=O)Nc3ccc(OC)cc3)CC2)cc1	1	-10%	1%	-2%	8	2%
CCN1CCN(c2ccc([N+](=O)[O-])c(Sc3nc4ccccc4[nH]3)c2)CC1	-39	5%	-2%	2%	-94*	u
O=c1cc(CO)oc(C(Nc2ccccn2)c2ccccc2F)c1O (stereo unspecified)	-5	19%	-1%	x	-51*	-1%
CN(CC(=O)Nc1cccc(F)c1)C(=O)/C=C/c1cc(Br)ccc1OC(F)F	-9	-12%	-4%	-2%	-54*	-1%
CCCCNc1ccc(-c2nc(-c3ccccc3)no2)cc1[N+](=O)[O-]	7	x	x	x	x	x
